{
  "source": "PubChem BioAssay (EPA / NIEHS)",
  "note": "Inconclusive results are not listed. Active and inactive are the calls of the source. How the source made its calls: active means hit-call score of the fitted dose curve at least 0.9, where 1 is the maximum; inconclusive means response in the unintended direction; inactive means score below 0.9.",
  "data": [
    {"read-out": "xenobiotic metabolism (CYP2C9), CYP2C9 (gene 1559)", "experiment": "CLD_CYP2C9_6hr: CellzDirect (CLD) Gene Expression Assay for xenobiotic metabolism (CYP2C9) at 6 hours (AID 2283664)", "method": "CLD_6hr is a cell-based, multiplexed-readout assay that uses hepatocyte, a human liver primary cell, with measurements taken at 6 hours after chemical dosing in a 96-well plate.CLD_CYP2C9_6hr is one of 16 assay component(s) measured or calculated from the CLD_6hr assay. It is designed to make measurements of mRNA induction, a form of inducible reporter, as detected with chemiluminescence signals by Quantitative Nuclease Protection Assay (qNPA) technology.Data from the assay component CLD_CYP2C9_6hr was analyzed at the endpoint, CLD_CYP2C9_6hr, in the positive analysis fitting direction relative to DMSO as the negative control and baseline of activity. Using a type of inducible reporter, gain-of-signal activity can be used to understand changes in the reporter gene as they relate to the gene CYP2C9. Furthermore, this assay endpoint can be referred to as a primary readout. To generalize the intended target to other relatable targets, this assay endpoint is annotated to the cyp intended target family, where subfamily is xenobiotic metabolism.\nHuman hepatocyte cultures were treated daily for two consecutive days with fresh dosing solutions containing appropriate concentrations of the 320 ToxCast chemicals (chemical identities were blinded to CellzDirect and other ToxCast collaborators), vehicle control (0.2% DMSO), and positive control inducers as summarized in Table 1. Due to the large number of treatment groups and chemicals examined, the ToxCast chemicals were divided into two groups (spanning two independent cultures of hepatocytes from separate donor preparations (Hu778: ToxCast plates 1 and 2; Hu776: ToxCast plates 3 and 4). Each preparation of human hepatocyte cultures was treated with respective vehicle control, medium only control, set of six positive controls/reference chemicals for the five hepatic receptor pathways, and a subset of eight of the ToxCast chemicals (indoxacarb, pyrithiobac-sodium, norflurazon, cyhalofop-butyl, methomyl, thiram, acetochlor, and propiconazole). These replicate data, coupled with internal replicates designed within the blinded ToxCast chemical library, provided additional data to evaluate interindividual differences between hepatocyte preparations and their potential impact on chemical profiles.Cell morphology and integrity were evaluated using phase-contrast microscopy as an indicator of hepatocyte cell health (Tyson & Green, 1987). Cultures for each treatment group (i.e., media, vehicle [0.2% DMSO], positive control inducers [multiple concentrations], and the ToxCast chemicals [multiple concentrations]) were observed and cell morphology was assessed relative to vehicle control cultures at each harvest time point (0, 6, 24, or 48 h). […] Images were evaluated at the conclusion of the study to assess changes in cell integrity and account for the effects of chemical exposure on uncharacteristic changes in concentration-dependent gene expression profiles. The results from these determinations of apparent cytotoxicity were annotated (yes/no) alongside the corresponding qNPA data for reference.At the conclusion of each treatment period, hepatocyte cultures (96-well) were washed with 1 volume of HBSS, lysed by addition of 25 ul ArrayPlate lysis buffer (HTG, Tucson, AZ), and 70 ul/well of Denaturation Oil, denatured by incubation at 95C for 10 min, and frozen at approximately -70C until analysis by nuclease protection assay (qNPA) (Roberts et al., 2007). For qNPA analysis, cell lysates were thawed at 50C for approximately 30 min, qNPA probes were added, and samples were incubated at 95C for 10 min to begin the detection process by denaturing the target RNA, dissociating the duplexes and secondary structure hybridization. At the conclusion of the hybridization period, S1 nuclease reagent was added to each sample to digest all nonprotected nucleotides at 50C for 60-90 min. […]", "values": [
      {"compound": "CCNc1nc(Cl)nc(NCC)n1", "outcome": "inactive"},
      {"compound": "COC(=O)N(OC)c1ccccc1COc1ccn(-c2ccc(Cl)cc2)n1", "outcome": "inactive"},
      {"compound": "COC(=O)c1ccccc1C(=O)OC", "outcome": "inactive"},
      {"compound": "OC(c1ccc(Cl)cc1)(c1cncnc1)c1ccccc1Cl", "note": "(centres undefined)", "outcome": "inactive"},
      {"compound": "C=CCC1=C(C)C(OC(=O)C2C(C=C(C)C)C2(C)C)CC1=O", "note": "(centres undefined)", "outcome": "inactive"},
      {"compound": "COP(=S)(OC)Oc1nc(Cl)c(Cl)cc1Cl", "outcome": "inactive"},
      {"compound": "Oc1ccccc1-c1ccccc1", "outcome": "inactive"},
      {"compound": "CNC(=O)ON=CC(C)(C)SC", "outcome": "inactive"},
      {"compound": "O=C(O)COc1nc(Cl)c(Cl)cc1Cl", "outcome": "inactive"},
      {"compound": "COc1cnc(OC)n2nc(NS(=O)(=O)c3c(OCC(F)F)cccc3C(F)(F)F)nc12", "outcome": "inactive"},
      {"compound": "O=C(O)c1nc(Cl)ccc1Cl", "outcome": "inactive"},
      {"compound": "CCCCC(CC)COC(=O)c1ccccc1C(=O)OCC(CC)CCCC", "note": "(centres undefined)", "outcome": "inactive"},
      {"compound": "CCCCOC(=O)c1ccccc1C(=O)OCCCC", "outcome": "inactive"},
      {"compound": "COc1nc(C)nc(NC(=O)NS(=O)(=O)c2ccccc2Cl)n1", "outcome": "inactive"},
      {"compound": "CCCN(CCC)c1c([N+](=O)[O-])cc(S(N)(=O)=O)cc1[N+](=O)[O-]", "outcome": "inactive"},
      {"compound": "Fc1ccc(Oc2ccnc3cc(Cl)cc(Cl)c23)cc1", "outcome": "inactive"},
      {"compound": "COc1nc(NC(C)C)nc(NC(C)C)n1", "outcome": "inactive"},
      {"compound": "CC(C)C1(C)N=C(c2nc3ccccc3cc2C(=O)O)NC1=O", "note": "(centres undefined)", "outcome": "inactive"},
      {"compound": "C#CCOS(=O)OC1CCCCC1Oc1ccc(C(C)(C)C)cc1", "note": "(centres undefined)", "outcome": "inactive"},
      {"compound": "CNC(=S)S", "outcome": "inactive"},
      {"compound": "Cc1cc(Cl)ccc1OCC(=O)O", "outcome": "inactive"},
      {"compound": "CCOC(=O)C(Cl)Cc1cc(-n2nc(C)n(C(F)F)c2=O)c(F)cc1Cl", "note": "(centres undefined)", "outcome": "inactive"},
      {"compound": "COc1nc(C)nc(NC(=O)NS(=O)(=O)c2ccccc2CCC(F)(F)F)n1", "outcome": "inactive"},
      {"compound": "COC(=O)C=C(C)OP(=O)(OC)OC", "outcome": "inactive"}
    ]}
  ]
}
